Source: PubChem BioAssay (NCATS)
Inconclusive results are not listed. A call without a number means that no potency is given here. Values without a mark were called inactive. Calls of active or inactive are those of the source. Calls follow the shape of the dose curve; as a rule, active = well fitted cell-killing curve with a large enough effect; inconclusive = small, poorly fitted or top-dose-only effect; inactive = no such curve, though single readings can be large or run the other way.

Assay: qHTS of pediatric cancer cell lines to identify multiple opportunities for drug repurposing: Primary screen for Rh30 cells (AID 1347107); also: nearly all actives have a fitted effect of over 75% in size
Conditions: Rh30 rhabdomyosarcoma viability, CellTiter-Glo luminescence, 48 h; series mostly up to 46 µM
Source text: Drug repurposing or repositioning has been offered as a strategy for drug development in oncology programs. This approach has special potential for childhood cancers and other rare or orphan diseases, where the expected return on new drug development has been a disincentive to pharmaceuticals.
In this project we exploit the poly-pharmacology of drugs to discover new indications via phenotypic screening of a panel of 19 well-characterized cell lines derived from solid tumors seen in children and adolescents. The goal is to identify approved drugs with previously unrecognized anticancer properties that has the potential to reveal new mechanisms and biological processes involved in carcinogenesis or drug resistance. We employed a titration-based paradigm (quantitative high-throughput screening or qHTS), where all compounds were tested at multiple concentrations for their effect on cell viability. Concentration-response curves (CRCs) were derived directly from the primary screen, and both potency and efficacy values were used to identify compounds with robust bioactivity profiles. We screened the NIH Chemical Genomics Center (NCGC) Pharmaceutical Collection (NPC) and Mechanism Interrogation Plate (MIPE) small molecule collections of approved and investigational compounds against these cell lines; and measured metabolically active cells after 48 hours of compound treatment as a proxy for cell viability.
Assay Submitter: Nathalia J. Martinez, National Center for Advancing Translational Sciences, National Institutes of Health, Rockville, MD, USA; email: natalia.martinez@nih.gov
[1] Shen, M et al. Quantitative high-throughput phenotypic screening of pediatric cancer cell lines identifies multiple opportunities for drug repurposing. Oncotarget 2017 Dec 19;9(4):4758-4772. PMID 29435139.
The cells were obtained from University of North Carolina (UNC), Pediatric Preclinical Testing Program (PPT), and Coriell Institute (CI).
qHTS cell viability assay:
Cells were assayed in growth media at a density of 500-1,000 cells/well. Five microliters of cells were dispensed into 1,536-well, white, solid-bottom, TC-treated plates (Greiner Bio One) using a multidrop dispenser and incubated at 37 degrees C, 5% CO2, under a humidified atmosphere for 5 hours. Twenty-three nanoliters of compounds and controls (neutral control DMSO or positive control bortezomib at final concentration of 2.3 µM) were subsequently transferred by Kalypsys pintool. For primary screens, the MIPE collection was tested at 11-point dilutions (final concentrations range from 0.78 nM to 46 µM) and the NPC collection at 8-point dilutions (final concentrations range from 0.59 nM to 46 µM). Compounds tested in follow-up screens were assayed at 11-point dilutions. Cells were incubated for 48 hours, followed by addition of 3 µL of CellTiter-Glo (Promega). After a 15 min incubation at room temperature, samples were analyzed for luminescence intensity using a ViewLux High-throughput CCD imager equipped with clear filters.
For `CCCCC1=NC2(CCCC2)C(=O)N1Cc1ccc(-c2ccccc2-c2nn[nH]n2)cc1`, the Potency was “inactive”.
For `O=C1[C@H]2CCCC[C@H]2C(=O)N1CCCCN1CCN(c2nsc3ccccc23)CC1`, the Potency was “inactive”.
With `CC[N+](CC)(CCNC(=O)C(=O)NCC[N+](CC)(CC)Cc1ccccc1Cl)Cc1ccccc1Cl` the Potency was “inactive”.
In the case of `COc1cc(-c2ccc(=O)[nH]n2)ccc1OC(F)F`, the Potency was “inactive”.
For `O=C1c2ccccc2C(=O)C1c1ccccc1`, the Potency was “inactive”.
With `CCOC(=O)/C=C(C)/C=C/C=C(C)/C=C/c1c(C)cc(OC)c(C)c1C` the Potency was “inactive”.
With `C=C(CC)C(=O)c1ccc(OCC(=O)O)c(Cl)c1Cl` the Potency was “inactive”.
In the case of `CCCCCCCCCCCCCCCCOP(=O)([O-])OCC[N+](C)(C)C`, the Potency was “inactive”.
For `C[C@H](O)C(=O)Nc1c(I)c(C(=O)NC(CO)CO)c(I)c(C(=O)NC(CO)CO)c1I`, the Potency was “inactive”.
With `COC(=O)CCc1ccc(OCC(O)CNC(C)C)cc1` (stereo not given) the Potency was “inactive”.
With `CC1(C)O[C@@H]2C[C@H]3[C@@H]4C[C@H](F)C5=CC(=O)CC[C@]5(C)[C@H]4[C@@H](O)C[C@]3(C)[C@]2(C(=O)CO)O1` the Potency was “inactive”.
With `CCN(CC)C(=O)N1CCN(C)CC1` the Potency was “inactive”.
For `NC(=O)c1cc[n+](CC2=C(C(=O)[O-])N3C(=O)[C@@H](NC(=O)Cc4cccs4)[C@H]3SC2)cc1`, the Potency was “inactive”.
With `CC(=O)OCC(=O)NCCCOc1cccc(CN2CCCCC2)c1` the Potency was “inactive”.
For `Oc1cc(O)c2c(c1)O[C@H](c1ccc(O)c(O)c1)[C@H](O)C2`, the Potency was “inactive”.
With `CCOC(=O)COc1ccc2c(C)c(CCN(CC)CC)c(=O)oc2c1Cl` the Potency was “inactive”.
With `N[C@H](Cc1c[nH]c2ccccc12)C(=O)O` the Potency was “inactive”.
In the case of `C[C@]12CCC(=O)C=C1[C@@H]1C[C@@H]1[C@H]1[C@@H]3[C@@H]4C[C@@H]4[C@@]4(CCC(=O)O4)[C@@]3(C)CC[C@@H]12`, the Potency was “inactive”.
In the case of `CCCCCCCCCCCCCCNCCO`, the Potency was “inactive”.
With `CCN1CCCC1=O` the Potency was “inactive”.
In the case of `Cc1c(C(C)C)c(=O)n(-c2ccccc2)n1C`, the Potency was “inactive”.
With `CC(=O)[C@H]1CC[C@H]2[C@@H]3C[C@H](C)C4=CC(=O)CC[C@]4(C)[C@H]3[C@@H](O)C[C@]12C` the Potency was “inactive”.
For `NC(CS)C(=O)O` (stereo not given), the Potency was “inactive”.
With `CC(=O)OCC(=O)[C@@]1(OC(C)=O)[C@@H](C)C[C@H]2[C@@H]3C[C@H](F)C4=CC(=O)C=C[C@]4(C)[C@@]3(F)[C@@H](O)C[C@@]21C` the Potency was “inactive”.
With `CCC(=O)c1c(O)cc(O)cc1O` the Potency was “inactive”.
With `CC[C@@H](CO)NCCN[C@@H](CC)CO` the Potency was “inactive”.
`Nc1ccc(/C=C/c2ccc(N)cc2S(=O)(=O)O)c(S(=O)(=O)O)c1` showed an activity change, negative = cytotoxic of 24.6% [at 0.597 µM].
With `COc1cc2c(cc1OC)C(=O)C(CC1CCN(Cc3ccccc3)CC1)C2` (stereo not given) the Potency was “inactive”.
For `CC(=O)OCC(=O)[C@@]12N=C(C)O[C@@H]1C[C@H]1[C@@H]3CCC4=CC(=O)C=C[C@]4(C)[C@H]3[C@@H](O)C[C@@]12C`, the Potency was “inactive”.
In the case of `O=S1(=O)c2cccc3cccc(c23)N1CCCN1CCN(c2ccc(F)cc2)CC1`, the Potency was “inactive”.
With `Oc1c(I)cc(I)c2cccnc12` the Potency was “inactive”.
With `CC/C(=C(/CC)c1ccc(O)cc1)c1ccc(O)cc1` the Potency was “inactive”.
For `COC(=O)[C@@H]1CC2=CC(=O)CC[C@]2(C)[C@@]23O[C@@H]2C[C@@]2(C)[C@@H](CC[C@@]24CCC(=O)O4)[C@H]13`, the Potency was “inactive”.
With `CCN1CCC[C@H]1CNC(=O)c1c(OC)ccc(Br)c1OC` the Potency was “inactive”.
In the case of `COc1cc2c(cc1OC)[C@@H]1CC(=O)[C@@H](CC(C)C)CN1CC2`, the Potency was “inactive”.
In the case of `C=CCc1ccc(O)c(OC)c1`, the Potency was “inactive”.
In the case of `CN=C(NC#N)NCCSCc1csc(N=C(N)N)n1`, the Potency was “inactive”.
In the case of `c1ccc(-c2ccc(C(c3ccccc3)n3ccnc3)cc2)cc1` (stereo not given), the Potency was “inactive”.
With `CN1[C@@H]2CC[C@H]1CC(OC(=O)c1c[nH]c3ccccc13)C2` (stereo not given in full) the Potency was “inactive”.
For `NCCC(O)(P(=O)(O)O)P(=O)(O)O`, the Potency was “inactive”.
